# Source: PubChem
# ATXN2 expr inh: inhibitors of ATXN2 expression; Potency, µM (doses to about 57 µM), inactives show top-dose activity change, negative = inhibition, most hits filed as inhibitors; 360,000 tested, 0.72% active; HEK-293 ATXN2-luciferase reporter, luminescence, 24 h; further: potency means the concentration at half of the fitted maximal effect; on the % scale 0 is the no-effect control and ±100 the full control effect; nearly all actives have a fitted effect of over 55% in size
#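 qHTS (up to 57 uM final) was run with 24 h compound exposure of reporter cells at 37 °C. Each well was multiplexed: SteadyGlo luminescence measured ATXN2-luciferase expression after a fluorogenic Gly-Phe-AFC viability readout (25 uM final).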
# ATXN viability: cell viability loss in ATXN counter-screen. S2 cells (HEK-293 line with an ATXN2-luciferase reporter) viability, CellTiter-Fluor protease fluorescence, 24 h. Potency, µM (highest dose often 56.7 µM), hits mostly cytotoxic. 400,000 tested, 0.49% active; further: potency means the concentration at half of the fitted maximal effect; nearly all actives have a fitted effect of over 40% in size
# HepG2 tox-1: counter-screen for TGF-b inhibitors: cytotoxicity in HepG2 cells; HepG2 CAGA-GFP viability, ATP luminescence, 18 h; Potency, µM (top dose mostly 46.1 µM), for the others: at the highest dose activity change, negative = cytotoxicity, actives largely listed as cytotoxic; 410,000 tested, 0.76% active; AID 588856; further: potency means the concentration at half of the fitted maximal effect
#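 CellTiter-Glo luminescence gave cytotoxicity after 18 hours at 37 degrees C. The cells were HepG2 CAGA-GFP in 1% FBS DMEM, stimulated with 500 pg/mL TGF-beta after compound addition. %Activity was normalised to no-cell wells (complete cell-killing) and DMSO (no toxicity), and curves were fitted and classified.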
# TGFb inhibitor: TGF-b pathway inhibition. Potency, µM (top dose mostly 46.1 µM), for the others: at the top dose activity, negative = inhibition, hits mostly inhibitors. HepG2 CAGA-GFP TGF-b/SMAD3 reporter, GFP fluorescence, 18 h; TGF-beta stimulated, 500 pg/mL final. 410,000 tested, 1.2% active; further: potency means the concentration at half of the fitted maximal effect; on the % scale 0 is the no-effect control and ±100 the full control effect; nearly all actives have a fitted effect of over 65% in size
#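 HEPG2 CAGA-GFP reporter cells (1000/well, DMEM with 1% FBS) received compounds, then recombinant TGF-beta at 500 pg/mL final for 18 hours at 37 degrees C. Per-cell GFP summed per well was normalised to unstimulated and stimulated DMSO controls before curve fitting.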
# IL-1B inflam inh: inhibitors of inflammasome signaling (IL-1 beta secretion); THP-1 LPS/ATP IL-1B secretion, AlphaLISA, 16 h; hits give low values; 360,000 tested, 4.7% active; AID 743279; activity change, % at 57.5 µM; in the data active means activity change below about -50%; inconclusive means mostly about -30% to -49%; further: on the % scale 0 is the no-effect control and ±100 the full control effect
#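 Secreted IL-1B measured by AlphaLISA bead assay after 16 h compound exposure of THP-1 cells; compounds (final up to 57.5 uM) added 1 h before LPS (250 ng/mL) and ATP (1.25 mM) stimulation; lower signal means less secretion.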
# TGFb CAGA inh: TGF-b pathway inhibition, cherry-pick retest | shares compounds with TGFb inhibitor | HepG2 CAGA-GFP TGF-b reporter, GFP fluorescence, 18 h; cells stimulated with TGF-beta, 500 pg/mL | Potency, µM (titrated, usually from 46.1 µM), for the others: at the highest dose activity, negative = inhibition, hits mostly inhibitors | 1,600 tested, 63% active | AID 720534; further: potency means the concentration at half of the fitted maximal effect; on the % scale 0 is the no-effect control and ±100 the full control effect; nearly all actives have a fitted effect of over 65% in size
# HepG2 tox-2: toxic to HepG2 cells in TGF-b counterscreen; 1,600 tested, 27% active; shares compounds with TGFb inhibitor; AID 720535; Potency, µM (top dose mostly 46.1 µM), without a hit: at the top dose activity, negative = cytotoxicity, most hits filed as inhibitors; HepG2 CAGA-GFP viability, ATP luminescence, 18 h; cells stimulated with TGF-beta, 500 pg/mL; further: potency means the concentration at half of the fitted maximal effect; on the % scale 0 is the no-effect control and ±100 the full control effect; nearly all actives have a fitted effect of over 70% in size
# TGFb CCL64 inh: orthogonal confirmation of TGF-b inhibitors in CCL64 cells; CCL64 CAGA-GFP reporter, TGF-b stimulated, GFP fluorescence, 18 h; AID 720536; 1,600 tested, 41% active; Potency, µM (doses to about 46.1 µM), inactives show at the highest dose activity, negative = inhibition, most hits filed as inhibitors; shares compounds with TGFb inhibitor; further: potency means the concentration at half of the fitted maximal effect; nearly all actives have a fitted effect of over 65% in size
# TGFb COP inh: blocks TGF-b signaling in HepG2 COP reporter; Potency, µM (series often up to 46.1 µM), inactives show at the top dose activity, negative = inhibition, most hits filed as inhibitors; HepG2 COP-GFP TGF-b reporter, GFP fluorescence, 18 h; cells stimulated by added recombinant TGF-beta; AID 720537; 1,600 tested, 3% active; shares compounds with TGFb inhibitor; further: potency means the concentration at half of the fitted maximal effect; nearly all actives have a fitted effect of over 70% in size
# Starred values were filed as active, the others as inactive; i = inactive; ? = inconclusive; nt = no result shown. Rows were chosen to be rich in hits. Some 5.7% of all compounds tested hit in one or more screens of this group. Unless noted, the call rests on the fitted dose curve; in most records, active means well fitted curve in the direction sought with a large enough effect; inconclusive means small, poorly fitted or top-dose-only effect, or another doubt; inactive means no such curve, though single readings can be large; an effect the other way counts as inactive or inconclusive.
SMILES,ATXN2 expr inh,ATXN viability,HepG2 tox-1,TGFb inhibitor,IL-1B inflam inh,TGFb CAGA inh,HepG2 tox-2,TGFb CCL64 inh,TGFb COP inh
O=C(C[N+]12CCCc3cccc(c31)CCC2)c1ccc(Cl)c2ccccc12,nt,nt,21%,6%,nt,nt,nt,nt,nt
CC(Nc1nc(-c2ccc(Cl)cc2)cs1)c1nc2cc(Cl)c(N3CCCCC3)cc2n1CCOCCO (centres undefined),?,?,-30%,20µM*,-29,?,?,18µM*,71%
COc1ccc(-c2nc3ccc(NS(=O)(=O)c4ccc(Cl)cc4)cc3o2)cc1,0%,?,-105%,?,nt,nt,nt,nt,nt
O=S(=O)(c1ccc2nc(SCc3ccc(Cl)cc3)[nH]c2c1)N1CCOCC1,-21%,i,-19%,10µM*,-25,12µM*,-23%,?,20%
CCn1c2ccccc2c2cc(/C=N/NC(=O)c3ccccc3C)ccc21,?,i,-12%,4µM*,51,8.2µM*,4.1µM*,?,18%
CCCNC(=O)c1ccc2c(=O)c(O)c(-c3ccc(Cl)c([N+](=O)[O-])c3)[nH]c2c1,0%,?,-4%,7.1µM*,32,5.2µM*,?,6.5µM*,0%
CCN(CC)C(=O)CSc1nnc2nnc3cc(Cl)ccc3n12,-21%,i,-86%,4µM*,18,23µM*,23µM*,?,?
CCSc1nnc(NC(=O)Nc2cccc(C)c2)s1,-7%,i,-25%,7.9µM*,-9,?,?,?,21%
COC(=O)c1c(NC(NC(C)=O)C(Cl)(Cl)Cl)sc2c1CCCC2 (centres undefined),-14%,i,-26%,13µM*,24,15µM*,-22%,16µM*,4%
Cc1ncc2c(c1CNC(=O)c1ccc3c(c1)OCO3)CCN(C(=O)c1csc3c1CCCC3)C2,nt,i,nt,nt,nt,nt,nt,nt,nt
Clc1ccc2nc(-c3cccc(Br)c3)c(Cc3ccsc3)n2c1,57%,i,-11%,10µM*,61,?,?,?,0%
NC(Cc1ccc(C(F)(F)F)cc1)c1csc(NC(=O)Nc2ccccc2Cc2ccccc2)n1 (centres undefined),?,nt,6.3µM*,3.2µM*,-61*,?,?,15µM*,?
Cc1cccc(NC(=O)c2ccc(CNS(=O)(=O)c3ccc4c(c3)C(C)(C)C(=O)N4C)cc2)c1,nt,nt,-12%,-28%,nt,nt,nt,nt,nt
CCCC(=O)N1CCN(c2ccc(NC(=O)c3ccc([N+](=O)[O-])o3)cc2Cl)CC1,?,i,11µM*,5.6µM*,-110*,3.7µM*,13µM*,23µM*,?
Cc1ccccc1CN(C)CC(=O)Nc1ccccc1-c1ccccc1,1%,?,-25%,?,-4,nt,nt,nt,nt
C(=N\Nc1ccccn1)/c1cccnc1,nt,i,1%,13%,41,nt,nt,nt,nt
Cc1ccc(NC(=S)NCc2ccccc2)cc1S(=O)(=O)N1CCCCC1,nt,?,-24%,16µM*,-22,23µM*,?,26µM*,58%
Clc1ccc2nc(C3CCCCC3)c(Cc3ccccc3)n2c1,5%,i,-11%,-20%,28,nt,nt,nt,nt
O=C(N/N=C/c1ccc[nH]1)c1ccc(COc2cccc3cccnc23)cc1,7.5µM*,?,2%,1.8µM*,-89*,18µM*,?,2.1µM*,67%
NS(=O)(=O)c1cc(C(=O)NN2C[C@H]3[C@H]4CCC(C4)[C@H]3C2)ccc1Cl,1%,i,nt,nt,nt,nt,nt,nt,nt
CCN(CC)C(=O)c1cc(-c2ccc(Cl)cc2)on1,16%,i,-4%,-22%,nt,nt,nt,nt,nt
COc1cccc(-c2nc3cc(SC)ccc3cc2CN(C(=O)c2sccc2C)C2CC2)c1,nt,i,nt,nt,nt,nt,nt,nt,nt
O=C(NCCCc1nc2ccccc2n1CCCOc1ccccc1)C1CCCCC1,nt,nt,-7%,-4%,nt,nt,nt,nt,nt
CCOCCCn1c(SCC(=O)Nc2ccccc2OC)nc2c(oc3ccccc32)c1=O,-24%,?,-9%,-13%,nt,nt,nt,nt,nt
COc1ccc(NS(=O)(=O)c2ccc(OC)c(N(C)S(=O)(=O)c3ccc(Cl)cc3)c2)cc1,?,?,-26%,10µM*,-83*,7.3µM*,?,?,37%
SMILES,ATXN2 expr inh,ATXN viability,HepG2 tox-1,TGFb inhibitor,IL-1B inflam inh,TGFb CAGA inh,HepG2 tox-2,TGFb CCL64 inh,TGFb COP inh
Cc1ccnc(NC(=S)N2CCN(c3cccc(C(F)(F)F)c3)CC2)c1,?,?,-23%,13µM*,-88*,7.3µM*,13µM*,-15%,30%
O=C(CN1CCN(Cc2ccccc2)CC1)N/N=C/c1ccccc1F,-8%,i,0%,27%,17,nt,nt,nt,nt
Cc1cccc(NC(=O)C(NS(=O)(=O)c2cccc3nsnc23)c2ccccc2)c1C (centres undefined),12%,i,2%,-23%,nt,nt,nt,nt,nt
Oc1ccccc1N=N/C(=N/Nc1ccccc1O)c1ccccc1,13%,i,-3%,14%,22,nt,nt,nt,nt
CCN1CCN(S(=O)(=O)c2ccc(Cl)c(C(=O)N(C)Cc3ccccc3)c2)CC1,?,?,-11%,-8%,-20,nt,nt,nt,nt
Cc1ccc(-c2ccc(CN3C(C(C)C)C(=O)N(Cc4cn(CCC5OCCO5)nn4)CCS3(=O)=O)cc2)c(C)c1 (centres undefined),?,?,-76%,11µM*,?,23µM*,?,23µM*,-21%
